Data reported in PubChem BioAssay.
The source made the active and inactive calls.

Test system: Wnt5a (protein binding on small-molecule microarray)
Assay: Wnt5a binders on small-molecule microarray, primary screen, biophysical, 635/667 nm fluorescence (AID 1142);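 further: fluorescence read at 667 nm with signal to noise per printed feature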
Settings: 635 nm fluorescence, higher = more signal
With `O=C1NC(=O)C2C1C=CC(C(O)c1ccc(Br)cc1)N2Nc1ccccn1` (stereo not drawn) the composite z-score was 0.336. Work on `[N-]=[N+]=Nc1ccccc1[C@H]1OC(c2ccc(OCCCO)cc2)=N[C@@]1(CCS(=O)(=O)c1ccccc1)C(=O)N1CCCCC1` yielded a composite z-score of 0.375. For `CC(C)C(CO)N1C(=O)[C@]2(C)C3C(=O)OCCC/C=C\[C@H]3OC23C=CCN(c2ccc(Cl)cc2)C(=O)[C@@H]13` (stereo partly drawn), the composite z-score was -0.269. `C=C[C@@H](C)[C@H](OC(=O)Nc1ccc(SC)cc1)c1ccc(OCCO)cc1` showed a composite z-score of -0.403. Compound `[N-]=[N+]=NCc1ccccc1C[C@@]1(C(=O)NCCN2CCOCC2)N=C(c2ccc(OCCCO)cc2)O[C@@H]1c1ccccc1N=[N+]=[N-]` has a composite z-score of 0.512. In the case of `CC(=O)N1Cc2ccccc2C[C@]2(N=C(c3ccc(OCCCO)cc3)O[C@@H]2c2ccccc2)C1=O`, the composite z-score is reported as 0.865. For `O=C1c2ccccc2[C@](Cc2ccccc2I)(C(=O)NCCN2CCOCC2)[C@H](c2ccc(CO)cc2)N1Cc1ccccc1`, the composite z-score was 0.265. Compound `Cc1ccc(S[C@]2(C(=O)NC(C)C)CC(=O)N(Cc3ccccc3C(F)(F)F)[C@@H]2c2ccc(CO)cc2I)cc1` has a composite z-score of -0.38. Work on `CCOC(=O)[C@H]1C/C=C/C[C@H](C(=O)OCC)C(=O)O[C@H]2[C@@H](OC)O[C@H](CO)[C@@H](OC(=O)Nc3ccc(OC)cc3)[C@@H]2OC1=O` yielded a composite z-score of 0.314. In the case of `C[C@]1(C(=O)NCCN2CCOCC2)c2ccccc2C(=O)N(Cc2ccc(OC(F)(F)F)cc2)[C@H]1c1ccc(CO)cc1`, the composite z-score is reported as -0.333. Work on `C=CC[C@]1(C(=O)N(C)C)N=C(c2ccc(OCCCO)cc2)O[C@H]1c1ccccc1N=[N+]=[N-]` yielded a composite z-score of 0.596. `COc1ccc([Si](C)(C)[C@H]2[C@H](CCO)O[C@@]3(C(=O)N(Cc4cccc(N5CCCCC5=O)c4)c4ccccc43)[C@@H]2C)cc1` showed a composite z-score of 0.416. Work on `C=CC[C@H](OC(=O)Nc1ccc(OC)cc1)c1ccc(O)c2ccccc12` yielded a composite z-score of 0.49. `CC(C)N1CC=CC23O[C@@H]4C=CCOC(=O)[C@@H]4[C@H]2C(=O)N(C(C)CO)[C@@H]3C1=O` (stereo partly drawn) gave a composite z-score of -0.517. With `COCCOC(=O)N1C(=O)[C@@]2(c3cc(C#CCNC(N)=O)ccc31)[C@H](C(=O)N1CCCCCCC1)[C@H]1C(=O)O[C@H](c3ccccc3)[C@H](c3ccccc3)N1[C@@H]2c1ccc(O)cc1` the composite z-score was 0.233. For `COc1ccc(C(O)C2C=CC3C(=O)N(c4ccccc4)C(=O)C3N2Nc2ccccc2)cc1OCc1ccccc1` (stereo not drawn), the composite z-score was 0.302. With `C=CC[C@@H](OC(=O)Nc1ccc(OC)cc1)c1ccc(OCCO)cc1` the composite z-score was -1.2. With `O=C1O[C@@H](c2ccccc2)[C@@H](c2ccccc2)N2[C@@H](c3ccc(O)cc3)[C@]3(C(=O)Nc4ccccc43)[C@@H](C(=O)Nc3nc4ccccc4s3)[C@H]12` the composite z-score was 1.09. Work on `COCCCNC(=O)[C@]1(Cc2ccccc2N=[N+]=[N-])N=C(c2ccc(OCCCO)cc2)O[C@@H]1c1ccccc1N=[N+]=[N-]` yielded a composite z-score of 0.497. `O=C1OC[C@@H](c2ccccc2)N2CC(/C=C/c3ccccc3)=CC12` (stereo partly drawn) gave a composite z-score of -0.82. For `CC(C)CNC(=O)[C@@]1(c2ccc([N+](=O)[O-])cc2)CC(=O)N(C2CCCCC2)[C@@H]1c1ccc(CO)cc1I`, the composite z-score was -0.067. `COCCOC(=O)N1C(=O)[C@@]2(c3cc(C#Cc4ccc(OC)cc4)ccc31)[C@H](C(=O)N1CCCCCCC1)[C@H]1C(=O)O[C@H](c3ccccc3)[C@H](c3ccccc3)N1[C@@H]2c1ccc(O)cc1` gave a composite z-score of 0.164. In the case of `COCCCNC(=O)[C@]1(Cc2ccccc2CN=[N+]=[N-])N=C(c2ccc(OCCCO)cc2)O[C@@H]1c1ccccc1`, the composite z-score is reported as 0.419. For `C=CCC(OC(C)=O)[C@@H]1[C@@H](N(Cc2cc3ccccc3o2)C(=O)Cc2ccc(F)cc2)c2cc(OCCCO)ccc2N1C(=O)c1ccc2ccccc2n1` (stereo partly drawn), the composite z-score was 0.705. `CCN(CC)c1ccc(N2CC=CC34O[C@@H]5/C=C\CCC(C)OC(=O)C5[C@H]3C(=O)N(CCO)[C@@H]4C2=O)cc1` (stereo partly drawn) gave a composite z-score of -0.442. Work on `CCOC(=O)C[C@H]1[C@H](OC(=O)Cc2ccc3c(c2)OCO3)[C@@H](NC(=O)Cc2ccc(OC)cc2)c2cc(OCCCO)ccc2N1C(=O)c1ccccc1` yielded a composite z-score of 0.194.

Test system: not listed separately
Assay: cell viability in Huh7 cells, primary screen, cytotoxicity control for HCV replication inhibitor project, CellTiter-Glo luminescence, basal, 48 h (AID 1143);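 further: Huh7 hepatoma cells carrying a hepatitis C replication reporter with no stimulus; test concentration not given here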
Settings: Huh7 HCV replicon, higher = more signal, called active from +8 up or from −8 down
For `O=C1O[C@@H](c2ccccc2)[C@@H](c2ccccc2)N2[C@@H](c3ccccc3OCCO)[C@]3(C(=O)Nc4ccccc43)[C@@H](C(=O)NC[C@H](O)c3ccccc3)[C@H]12`, the z-score was -6.2 (inactive). With `COCCOC(=O)N1C(=O)[C@@]2(c3cc(C#CC4=CCCCC4)ccc31)[C@H](c1ccccc1OCCO)N1[C@H](c3ccccc3)[C@H](c3ccccc3)OC(=O)[C@H]1[C@@H]2C(=O)N1CCc2cc(OC)c(OC)cc2C1` the z-score was -1.93 (inactive). With `Cc1ccc(S[C@]2(C(=O)NC3CC3)CC(=O)N(Cc3ccccc3Cl)[C@@H]2c2ccc(CO)cc2I)cc1` the z-score was -1.5 (inactive). With `CC(C)CN1C(=O)[C@@]2(Cc3ccccc31)c1ccccc1C(=O)N(Cc1ccccc1C(F)(F)F)[C@H]2c1ccc(CO)cc1` the z-score was -2.54 (inactive). With `CCCN1C(=O)[C@]2(Cc3ccccc3)N=C(c3ccc(OCCCO)cc3)O[C@@H]2c2ccccc21` the z-score was -5.27 (inactive). For `C[C@]1(C(=O)NC2CC2)c2ccccc2C(=O)N(Cc2ccc(OC(F)(F)F)cc2)[C@H]1c1ccc(CO)cc1`, the z-score was -0.0474 (inactive). For `NC(=O)NCC#Cc1ccc2c(c1)[C@]1(C(=O)N2)[C@H](C(=O)O)[C@H]2C(=O)O[C@H](c3ccccc3)[C@H](c3ccccc3)N2[C@@H]1c1ccccc1OCCO`, the z-score was -1.95 (inactive). In the case of `Cc1ccc(S[C@]2(C(=O)NCCN3CCOCC3)CC(=O)N(Cc3ccccc3C(F)(F)F)[C@@H]2c2ccc(CO)cc2I)cc1`, the z-score is reported as -0.984 (inactive). In the case of `Cc1ccc(S[C@]2(C(=O)NCc3ccccc3)CC(=O)N(C(C)C)[C@@H]2c2ccc(CO)cc2I)cc1`, the z-score is reported as -1.11 (inactive). For `NC(=O)NCC#Cc1ccc2c(c1)[C@]1(C(=O)N2)[C@H](C(=O)Nc2nc3ccccc3s2)[C@H]2C(=O)O[C@H](c3ccccc3)[C@H](c3ccccc3)N2[C@@H]1c1ccc(O)cc1`, the z-score was 0.0524 (inactive). For `O=C1NC(=O)C2C1C=CC(C(O)c1ccc(Br)cc1)N2Nc1ccccn1` (stereo not drawn), the z-score was -0.0358 (inactive). With `[N-]=[N+]=Nc1ccccc1[C@H]1OC(c2ccc(OCCCO)cc2)=N[C@@]1(CCS(=O)(=O)c1ccccc1)C(=O)N1CCCCC1` the z-score was -4.28 (inactive). In the case of `CC(C)C(CO)N1C(=O)[C@]2(C)C3C(=O)OCCC/C=C\[C@H]3OC23C=CCN(c2ccc(Cl)cc2)C(=O)[C@@H]13` (stereo partly drawn), the z-score is reported as -0.199 (inactive). With `C=C[C@@H](C)[C@H](OC(=O)Nc1ccc(SC)cc1)c1ccc(OCCO)cc1` the z-score was -0.957 (inactive). With `[N-]=[N+]=NCc1ccccc1C[C@@]1(C(=O)NCCN2CCOCC2)N=C(c2ccc(OCCCO)cc2)O[C@@H]1c1ccccc1N=[N+]=[N-]` the z-score was -5.21 (inactive). For `CC(=O)N1Cc2ccccc2C[C@]2(N=C(c3ccc(OCCCO)cc3)O[C@@H]2c2ccccc2)C1=O`, the z-score was -3.38 (inactive). With `O=C1c2ccccc2[C@](Cc2ccccc2I)(C(=O)NCCN2CCOCC2)[C@H](c2ccc(CO)cc2)N1Cc1ccccc1` the z-score was -1.98 (inactive). In the case of `Cc1ccc(S[C@]2(C(=O)NC(C)C)CC(=O)N(Cc3ccccc3C(F)(F)F)[C@@H]2c2ccc(CO)cc2I)cc1`, the z-score is reported as -4.73 (inactive). For `CCOC(=O)[C@H]1C/C=C/C[C@H](C(=O)OCC)C(=O)O[C@H]2[C@@H](OC)O[C@H](CO)[C@@H](OC(=O)Nc3ccc(OC)cc3)[C@@H]2OC1=O`, the z-score was -3.41 (inactive). In the case of `C[C@]1(C(=O)NCCN2CCOCC2)c2ccccc2C(=O)N(Cc2ccc(OC(F)(F)F)cc2)[C@H]1c1ccc(CO)cc1`, the z-score is reported as -0.653 (inactive). In the case of `C=CC[C@]1(C(=O)N(C)C)N=C(c2ccc(OCCCO)cc2)O[C@H]1c1ccccc1N=[N+]=[N-]`, the z-score is reported as -2.58 (inactive). With `COc1ccc([Si](C)(C)[C@H]2[C@H](CCO)O[C@@]3(C(=O)N(Cc4cccc(N5CCCCC5=O)c4)c4ccccc43)[C@@H]2C)cc1` the z-score was -7.87 (inactive). In the case of `C=CC[C@H](OC(=O)Nc1ccc(OC)cc1)c1ccc(O)c2ccccc12`, the z-score is reported as -4.26 (inactive). For `CC(C)N1CC=CC23O[C@@H]4C=CCOC(=O)[C@@H]4[C@H]2C(=O)N(C(C)CO)[C@@H]3C1=O` (stereo partly drawn), the z-score was 0.394 (inactive). In the case of `COCCOC(=O)N1C(=O)[C@@]2(c3cc(C#CCNC(N)=O)ccc31)[C@H](C(=O)N1CCCCCCC1)[C@H]1C(=O)O[C@H](c3ccccc3)[C@H](c3ccccc3)N1[C@@H]2c1ccc(O)cc1`, the z-score is reported as -0.204 (inactive). In the case of `COc1ccc(C(O)C2C=CC3C(=O)N(c4ccccc4)C(=O)C3N2Nc2ccccc2)cc1OCc1ccccc1` (stereo not drawn), the z-score is reported as 0.197 (inactive). In the case of `C=CC[C@@H](OC(=O)Nc1ccc(OC)cc1)c1ccc(OCCO)cc1`, the z-score is reported as -2.05 (inactive). In the case of `O=C1O[C@@H](c2ccccc2)[C@@H](c2ccccc2)N2[C@@H](c3ccc(O)cc3)[C@]3(C(=O)Nc4ccccc43)[C@@H](C(=O)Nc3nc4ccccc4s3)[C@H]12`, the z-score is reported as -4.19 (inactive). With `COCCCNC(=O)[C@]1(Cc2ccccc2N=[N+]=[N-])N=C(c2ccc(OCCCO)cc2)O[C@@H]1c1ccccc1N=[N+]=[N-]` the z-score was -4.87 (inactive). With `O=C1OC[C@@H](c2ccccc2)N2CC(/C=C/c3ccccc3)=CC12` (stereo partly drawn) the z-score was -2.59 (inactive). With `CC(C)CNC(=O)[C@@]1(c2ccc([N+](=O)[O-])cc2)CC(=O)N(C2CCCCC2)[C@@H]1c1ccc(CO)cc1I` the z-score was -4.13 (inactive). With `COCCOC(=O)N1C(=O)[C@@]2(c3cc(C#Cc4ccc(OC)cc4)ccc31)[C@H](C(=O)N1CCCCCCC1)[C@H]1C(=O)O[C@H](c3ccccc3)[C@H](c3ccccc3)N1[C@@H]2c1ccc(O)cc1` the z-score was -5.16 (inactive).
